From PubChem BioAssay come the findings set out here.

The source made the active and inactive calls.

In assay [1] the test system is Plasmodium falciparum Sir2 (PF13_0152, Sir2A). Nature of the assay: pfSir2 binders on small-molecule microarrays, primary screen, biochemical, small-molecule microarray, 635 nm fluorescence (AID 1098).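 Note: score merges spot fluorescence intensity with its signal-to-noise ratio.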 As to conditions: small-molecule microarray binding, fluorescence 635 nm; higher = more signal.
A short description of assay [2]: small-molecule microarray binders of probe aDKK1, primary screen, biochemical, biotinylated probe, 635/667 nm fluorescence (AID 1099).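 Note: score merges 667nm spot fluorescence with signal to noise across triplicate slides.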 As to conditions: higher = more signal.
The nature of assay [3]: small-molecule microarray binders of probe aCHRDL2, primary screen, biochemical, biotinylated probe, 635/667 nm fluorescence (AID 1100). As to conditions: higher = more signal.
A short description of assay [4]: splicing luciferase reporter signal modulators, primary screen, spliceosome inhibition project, cell-based, HEK293, splice +/- reporter (AID 1101).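 Note: HEK293 cells carrying a splicing-competent luciferase reporter gene; test concentration not given here.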 As to conditions: luminescence, 24 h, higher = more signal, called active from +8 up or from −8 down. For orientation: In a reporter assay the amount or activity of a reporter protein is the signal.
Assay [5] concerns the target Fibroblast growth factor 10 (Homo sapiens) (UniProt O15520). Nature of the assay: FGF10 binders on small-molecule microarrays, primary screen, biochemical, small-molecule microarray, 635 nm fluorescence (AID 1102). As to conditions: FGF10 binding, fluorescence 635 nm, higher = more signal.
The subject of assay [6] is glycogen synthase kinase-3 (GSK3A per assay name; protocol says GSK3B). Nature of the assay: GSK3 binders on small-molecule microarrays, primary screen, biochemical, small-molecule microarray, 635 nm fluorescence, GSK3A (AID 1103). Note: the record names both GSK3A and GSK3B. As to conditions: small-molecule microarray binding, fluorescence 635 nm; higher = more signal.
Assay [7] concerns the target Epidermal growth factor receptor (Homo sapiens) (UniProt P00533). The experiment in a line: EGFR binders on small-molecule microarrays, primary screen, biochemical, small-molecule microarray, 635 nm fluorescence (AID 1104).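 Note: score merges 667 nm emission intensity with spot signal to noise over triplicate slides.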 As to conditions: EGFR binding, higher = more signal.
Assay [8] has as its target Follistatin-related protein 3 (Homo sapiens) (UniProt O95633). The experiment in a line: FSTL3 binders on small-molecule microarrays, primary screen, biochemical, small-molecule microarray, 635 nm fluorescence (AID 1105).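 Note: score merges emission near 667 nm and signal to noise per printed spot across three slides.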 As to conditions: FSTL3 binding, higher = more signal.
For assay [9], the target named is Dickkopf-related protein 1 (Homo sapiens) (UniProt O94907). The experiment in a line: DKK1 binders on small-molecule microarrays, primary screen, biochemical, small-molecule microarray, 635 nm fluorescence scan (AID 1106).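 Note: score merges emission near 667 nm with signal to noise over three replicate slides.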 As to conditions: DKK1 binding, higher = more signal.
Dickkopf-related protein 1 (Homo sapiens), sequence (O94907 whole entry, looked up): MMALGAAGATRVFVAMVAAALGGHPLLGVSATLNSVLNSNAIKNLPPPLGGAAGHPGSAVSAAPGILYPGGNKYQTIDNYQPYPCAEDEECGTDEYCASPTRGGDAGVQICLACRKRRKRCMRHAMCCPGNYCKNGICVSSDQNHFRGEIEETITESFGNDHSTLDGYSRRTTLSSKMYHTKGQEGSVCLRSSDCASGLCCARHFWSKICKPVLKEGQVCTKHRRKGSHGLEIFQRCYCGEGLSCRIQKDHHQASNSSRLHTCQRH
The test system of assay [10] is Inhibin beta A chain (activin A). The experiment in a line: INHBA (activin A) binders on microarrays, primary screen, biochemical, small-molecule microarray, 635 nm fluorescence scan (AID 1107).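 Note: mouse activin A protein probed at 4.33 µg/mL on printed slides; score merges bound-protein fluorescence near 667 nm with spot signal-to-noise.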 As to conditions: small-molecule microarray binding, higher = more signal.
The test system of assay [11] is Human papillomavirus type 1a protein E7 (residues 44-93). The experiment in a line: HPV1a E7 fragment binders on microarrays, primary screen, biochemical, small-molecule microarray, residues 44-93, 635 nm fluorescence (AID 1108).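 Note: E7 fragment applied at 1 µg/mL in TBST for 1 h at 4 C; score combines spot fluorescence with its signal to noise ratio.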 As to conditions: small-molecule microarray binding, fluorescence 635 nm; higher = more signal.
The nature of assay [12]: modulators of HCV replicon luciferase signal, primary screen, HCV replication inhibitor project, Huh7 cells, luciferase reporter (AID 1109).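 Note: huh7 hepatoma cells harbouring a luciferase neomycin HCV replicon reporter; luciferase luminescence as measure of HCV replicon replication; test concentration not given here.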 As to conditions: 48 h, higher = more signal. For orientation: Replicon systems follow genome replication, usually without infectious particles.
Assay [13] concerns the target Left-right determination factor 2 (Homo sapiens) (UniProt O00292). The experiment in a line: LEFTY2 binders on small-molecule microarrays, primary screen, biochemical, small-molecule microarray, 635 nm fluorescence scan (AID 1110). As to conditions: LEFTY2 binding, higher = more signal.
Assay [14] has as its target Calmodulin-1 (Homo sapiens) (UniProt P0DP23). Nature of the assay: CALM1 binders on microarrays, EGTA buffer, profiling panel, biochemical, small-molecule microarray, Cy5-labelled CALM1 (AID 1111).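 Note: labelled calmodulin applied in Tris saline Tween buffer holding calcium plus EGTA and DTT.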 As to conditions: Cy5-CALM1 binding fluorescence, higher = more signal.
Assay [15] has the same target. The experiment in a line: calcium-bound CALM1 binders on microarrays, profiling panel, artefact control for SMM control-protein annotation, biochemical, small-molecule microarray, Cy5-labelled CALM1, plus calcium (AID 1112).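 Note: score merges spot fluorescence with signal to noise from triplicate slides.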 As to conditions: Cy5-CALM1 binding fluorescence, higher = more signal.
Assay [16] can be described thus: small-molecule microarray binders of probe aWnt5a, primary screen, biochemical, biotinylated probe, 635/667 nm fluorescence (AID 1113).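 Note: score merges 667 nm fluorescence intensity with signal-to-noise per printed feature.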 As to conditions: higher = more signal.
Assay [17] in a line: small-molecule microarray binders of probe aShh, primary screen, biochemical, biotinylated probe, 635/667 nm fluorescence (AID 1114).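 Note: probe is biotin-labelled aShh protein from a stem cell growth factor screen; measures binding of labelled protein to compounds printed on the slide; score merges feature fluorescence at 667 nm with signal-to-noise.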 As to conditions: higher = more signal.
Assay [18] is described as follows: small-molecule microarray binders of probe aNog, primary screen, biochemical, biotinylated probe, 635/667 nm fluorescence (AID 1115).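 Note: probe is biotinylated aNog protein used at 0.15 µg/mL for 1 h at 4 C; z-score combines 667 nm fluorescence of each spot with its signal to noise.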 As to conditions: higher = more signal.
Assay [19] has as its target Torsin-1A-interacting protein 1 (Homo sapiens) (UniProt Q5JTV8). The experiment in a line: LAP1 binders from COS7 cell lysate, primary screen, small-molecule microarray, 635/667 nm fluorescence (AID 1116). As to conditions: COS7-hLAP1 lysate binding, 635 nm fluorescence, higher = more signal.
For assay [20], the target named is Alpha-bungarotoxin (Bungarus multicinctus) (UniProt P60615). The experiment in a line: alpha-bungarotoxin binders on microarray, profiling panel, artefact control for SMM control protein annotation, biochemical, small-molecule microarray, Alexa647 label, 635/667 nm fluorescence (AID 1117). As to conditions: alpha-BTX-A647 binding fluorescence, higher = more signal.
Alpha-bungarotoxin (Bungarus multicinctus), sequence (P60615 whole entry, looked up): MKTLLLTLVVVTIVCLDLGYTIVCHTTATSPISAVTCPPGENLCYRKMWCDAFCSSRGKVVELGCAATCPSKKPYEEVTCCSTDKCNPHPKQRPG

Epidermal growth factor receptor (Homo sapiens), sequence (P00533 whole entry, looked up): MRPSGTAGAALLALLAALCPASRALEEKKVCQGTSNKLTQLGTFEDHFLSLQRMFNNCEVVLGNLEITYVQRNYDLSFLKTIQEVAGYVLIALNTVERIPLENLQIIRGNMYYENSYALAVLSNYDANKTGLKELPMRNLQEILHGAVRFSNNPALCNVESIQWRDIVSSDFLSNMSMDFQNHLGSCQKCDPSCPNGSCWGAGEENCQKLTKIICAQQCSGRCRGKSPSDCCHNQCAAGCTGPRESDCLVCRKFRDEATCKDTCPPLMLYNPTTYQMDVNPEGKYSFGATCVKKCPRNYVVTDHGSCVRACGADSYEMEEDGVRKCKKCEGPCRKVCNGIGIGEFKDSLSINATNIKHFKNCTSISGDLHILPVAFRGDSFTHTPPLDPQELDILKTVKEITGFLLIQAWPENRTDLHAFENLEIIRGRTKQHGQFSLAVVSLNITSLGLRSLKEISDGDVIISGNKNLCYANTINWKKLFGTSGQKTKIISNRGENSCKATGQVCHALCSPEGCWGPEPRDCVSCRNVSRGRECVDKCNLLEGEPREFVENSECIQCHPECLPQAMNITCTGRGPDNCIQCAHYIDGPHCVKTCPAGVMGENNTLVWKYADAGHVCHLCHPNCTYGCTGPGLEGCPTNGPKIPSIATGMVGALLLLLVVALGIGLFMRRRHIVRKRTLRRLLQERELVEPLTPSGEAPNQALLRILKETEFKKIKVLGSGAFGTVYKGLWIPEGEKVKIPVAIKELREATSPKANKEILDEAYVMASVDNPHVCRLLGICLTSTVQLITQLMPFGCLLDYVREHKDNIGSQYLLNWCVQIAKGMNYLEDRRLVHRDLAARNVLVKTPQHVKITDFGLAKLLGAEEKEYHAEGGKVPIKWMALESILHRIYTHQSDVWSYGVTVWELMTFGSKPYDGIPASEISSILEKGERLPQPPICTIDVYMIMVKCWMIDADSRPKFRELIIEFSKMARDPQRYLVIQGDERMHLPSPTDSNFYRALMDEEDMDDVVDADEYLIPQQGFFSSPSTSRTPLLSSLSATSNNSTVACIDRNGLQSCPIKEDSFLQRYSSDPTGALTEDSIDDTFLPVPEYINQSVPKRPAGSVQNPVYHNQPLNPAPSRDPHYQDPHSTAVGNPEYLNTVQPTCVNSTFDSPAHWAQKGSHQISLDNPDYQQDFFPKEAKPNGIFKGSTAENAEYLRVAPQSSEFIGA
Fibroblast growth factor 10 (Homo sapiens), sequence (O15520 whole entry, looked up): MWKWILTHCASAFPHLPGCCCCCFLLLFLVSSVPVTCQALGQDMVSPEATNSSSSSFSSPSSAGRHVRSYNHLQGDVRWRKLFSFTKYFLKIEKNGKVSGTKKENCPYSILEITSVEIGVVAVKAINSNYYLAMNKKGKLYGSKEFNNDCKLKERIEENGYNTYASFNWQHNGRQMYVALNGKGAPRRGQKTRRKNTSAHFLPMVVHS
Torsin-1A-interacting protein 1 (Homo sapiens), sequence (Q5JTV8 whole entry, looked up): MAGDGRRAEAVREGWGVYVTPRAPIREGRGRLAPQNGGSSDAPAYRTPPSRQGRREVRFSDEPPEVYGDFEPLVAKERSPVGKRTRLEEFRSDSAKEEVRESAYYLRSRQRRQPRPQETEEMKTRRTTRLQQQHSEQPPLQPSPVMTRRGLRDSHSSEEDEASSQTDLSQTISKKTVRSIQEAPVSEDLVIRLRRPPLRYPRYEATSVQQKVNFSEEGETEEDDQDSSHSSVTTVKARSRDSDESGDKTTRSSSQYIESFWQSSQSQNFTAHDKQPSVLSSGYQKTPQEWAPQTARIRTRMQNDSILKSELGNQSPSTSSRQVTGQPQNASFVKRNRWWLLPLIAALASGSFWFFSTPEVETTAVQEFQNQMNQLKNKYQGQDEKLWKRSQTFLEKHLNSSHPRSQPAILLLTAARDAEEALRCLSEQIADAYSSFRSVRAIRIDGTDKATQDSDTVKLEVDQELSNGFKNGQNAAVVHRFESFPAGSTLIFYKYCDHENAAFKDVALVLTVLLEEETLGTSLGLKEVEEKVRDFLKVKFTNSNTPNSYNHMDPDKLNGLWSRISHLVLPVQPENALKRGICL
Follistatin-related protein 3 (Homo sapiens), sequence (O95633 whole entry, looked up): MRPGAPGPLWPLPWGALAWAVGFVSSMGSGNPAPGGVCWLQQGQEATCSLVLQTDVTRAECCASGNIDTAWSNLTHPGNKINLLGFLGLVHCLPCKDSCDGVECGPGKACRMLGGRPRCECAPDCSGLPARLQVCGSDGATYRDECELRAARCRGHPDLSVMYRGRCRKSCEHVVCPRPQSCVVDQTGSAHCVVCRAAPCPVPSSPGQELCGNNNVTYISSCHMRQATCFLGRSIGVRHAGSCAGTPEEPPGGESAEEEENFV
Left-right determination factor 2 (Homo sapiens), sequence (O00292 whole entry, looked up): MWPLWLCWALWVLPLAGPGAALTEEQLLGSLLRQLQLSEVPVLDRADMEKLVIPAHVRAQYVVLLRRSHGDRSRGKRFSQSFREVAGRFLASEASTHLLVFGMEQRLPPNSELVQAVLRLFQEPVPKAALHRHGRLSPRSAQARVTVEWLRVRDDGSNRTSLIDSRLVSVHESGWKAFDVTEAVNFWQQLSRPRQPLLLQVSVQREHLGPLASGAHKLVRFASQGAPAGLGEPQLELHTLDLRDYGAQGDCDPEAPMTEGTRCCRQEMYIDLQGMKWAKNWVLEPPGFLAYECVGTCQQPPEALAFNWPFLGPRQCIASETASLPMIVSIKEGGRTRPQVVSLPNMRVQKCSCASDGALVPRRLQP

With `O=C(NC1CC1)[C@@H]1c2ccccc2C(=O)N(Cc2cc(C(F)(F)F)cc(C(F)(F)F)c2)[C@H]1c1ccc(CO)cc1`, the composite z-score in assay [1] was 0.965; in assay [2], -0.534; in assay [3] it was -0.47; in [5], 0.105; in assay [6], -0.436; in assay [7] it was -0.675. Besides, the composite z-score in [8] was 0.075; in [9], -0.835; in assay [10], -0.547; in assay [11], 1.35; in assay [13], -0.876; in assay [14], 0.146. The composite z-score in assay [15] was -0.366; in assay [16] it was -0.0203; in assay [17] it was -0.517; in assay [18], 0.431; in assay [19], -0.0446; in assay [20], 0.955. Further, the z-score was -0.261 (inactive) in [4] and -1.02 in assay [12].
`C=CC[C@@]12N=C(c3ccc(OCCCO)cc3)O[C@@H]1c1ccccc1N(CCC)C2=O`: the composite z-score is 1.58 in assay [1]; 0.257 in assay [2]; 0.952 in assay [3]; 0.85 in assay [5]; 1.25 in [6]; 0.153 in assay [7]. Moreover, the composite z-score in [8] is 1.15; in assay [9], -0.0879; in [10] it was 1.19; in [11] it was 1.35; in assay [13] it was 0.271; in [14], 0.106. The composite z-score in assay [15] was -0.242; in assay [16], -0.0485; in assay [17], 0.337; in assay [18], 0.164; in assay [19] it was 1.2; in [20], 1.77. Also, the z-score was -0.457 (inactive) in [4] and -2.18 in [12].
With `CC(C)C[C@@H]1NC(=O)[C@@]23C(=O)N[C@@H](Cc4ccccc4)C2[C@H](C)[C@@]2(C)O[C@H]2C3/C=C/C/C=C\CNC(=O)CNC1=O` (stereo not given in full), the composite z-score in assay [1] is 1.19; in assay [2], -0.268; in assay [3] it was -0.51; in [5] it was 0.452; in assay [6] it was 0.202; in [7] it was 0.127. Further, the composite z-score in [8] was 0.768; in assay [9] it was 0.268; in [10], 1.4; in assay [11] it was 0.346; in assay [13], 0.259; in [14], -0.535. The composite z-score in assay [15] was -0.963; in assay [16] it was -0.0478; in [17] it was -0.138; in assay [18] it was -0.125; in [19] it was 0.189; in [20], 0.49. For the same molecule, the z-score in assay [4] is 0.103 (inactive); in [12], 0.349.
On to `CN(C)CCCC[C@@H]1NC(=O)[C@@H]2C[C@H](C(=O)NCCCCCCNC(=O)CS)[C@H](c3ccc(O)cc3)N2C1=O`, for which the composite z-score in assay [1] was 0.73; in assay [2] it was -0.165; in assay [3], -0.294; in [5] it was 1.34; in [6], 1.24; in assay [7], 0.954. In addition, the composite z-score in [8] is 0.997; in assay [9], 1.31; in assay [10] it was 0.277; in assay [11] it was 1.16; in [13], 1.24; in [14], -0.383. Also, the composite z-score was -0.199 in assay [15]; -0.275 in assay [16]; -0.124 in assay [17]; -0.0174 in assay [18]; 0.464 in assay [19]; 0.136 in [20]. Besides, the z-score in assay [4] was 1.06 (inactive); in assay [12], 0.278.
In the case of `COc1ccc([Si](C)(C)[C@@H]2[C@@H](CC(=O)N(CCO)Cc3ccccc3)O[C@]3(C(=O)N(Cc4ccc(I)cc4)c4ccccc43)[C@H]2C)cc1`, the composite z-score came out at 0.625 in [1]; 0.346 in assay [2]; 0.351 in assay [3]; 1.1 in [5]; 0.301 in [6]; 1.03 in [7]. Moreover, the composite z-score in [8] turned out to be 1.37; in [9] it was 1.2; in [10], 1.58; in assay [11] it was 0.684; in assay [13], 0.792; in assay [14], 1.61. For the same molecule, the composite z-score is 0.54 in assay [15]; -0.0718 in [16]; 0.531 in assay [17]; -0.0815 in assay [18]; 1.23 in [19]; 0.375 in assay [20]. In addition, the z-score is -2.35 (inactive) in [4] and -4.03 in assay [12].
As to `Cc1ccc(S[C@]2(C(=O)NCC(F)(F)F)CC(=O)N(Cc3ccccc3C(F)(F)F)[C@@H]2c2ccc(CO)cc2)cc1`, the composite z-score in assay [1] was -0.57; in assay [2] it was 0.228; in assay [3], 0.942; in [5], -0.83; in assay [6], -1.23; in assay [7], -0.548. The composite z-score in assay [8] was -1.51; in assay [9], -1.07; in assay [10], 0.247; in assay [11], -0.654; in [13], -1.32; in assay [14], -0.39. Further, the composite z-score in assay [15] was 0.0313; in assay [16], -0.199; in assay [17] it was -0.253; in assay [18], 0.526; in [19] it was 0.0216; in assay [20], -0.693. Besides, the z-score in assay [4] was 0.338 (inactive); in assay [12] it was 0.169.
